# According to PubChem BioAssay (NCATS):
# Results filed as inconclusive are left out. The source made the active and inactive calls. Calls come from the whole dose curve; as a rule, active = well fitted inhibition curve with a large enough effect; inconclusive = small, poorly fitted or top-dose-only effect; inactive = flat fitted curve, though single readings scatter.
# Tested on: 7G8
# Assay: qHTS profiling for inhibitors of Plasmodium falciparum proliferation (AID 504749); note: nearly all actives have a fitted effect of over 60% in size;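 for activity, negative = inhibition: 0% = DMSO vehicle and full inhibition = artemisinin control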
# Conditions: P. falciparum in erythrocytes, SYBR Green DNA, 72 h; series mostly up to 28.7 µM; activity, negative = inhibition: at the top concentration
# Outline: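 Readout was DNA-dye fluorescence from lysed cultures, ex 485/em 535 nm. Parasitized red cells had grown 72 h with compound; data scaled between 0.29 uM artemisinin and DMSO wells and corrected using vehicle-only plates.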
# Potency is the fitted concentration of half-maximal effect.
Structure (SMILES),"activity, negative = inhibition",Potency
CC1NCCOC1c1ccccc1 (stereo not given),-4.29% (inactive),–
CCCC(C)(COC(N)=O)COC(=O)NC(C)C (stereo not given),-4.4% (inactive),–
N#CC(C#N)=Cc1ccc(O)c(O)c1,–,8910 nM (active)
O=c1[nH]c2ccccc2n1CCCN1CCC(n2c(=O)[nH]c3cc(Cl)ccc32)CC1,–,1410 nM (active)
Nc1ccncc1,-18.8% (inactive),–
CC(=O)[C@H]1CC[C@H]2[C@@H]3CC[C@H]4C[C@H](O)CC[C@]4(C)[C@H]3C(=O)C[C@]12C,-27.2% (inactive),–
CCC(C(N)=O)N1CCCC1=O (stereo not given),9.77% (inactive),–
CN(C)CCc1ccc(O)cc1,-12.7% (inactive),–
NCC(CC(=O)O)c1ccc(Cl)cc1 (stereo not given),20.9% (inactive),–
C=C1CC[C@@]2(O)[C@H]3Cc4ccc(O)c5c4[C@@]2(CCN3CC2CC2)[C@H]1O5,-22.7% (inactive),–
NP(N)(=O)NC(=O)c1ccc(F)cc1,-10.5% (inactive),–
CC[N+]1(C)CCCC(OC(=O)C(O)(c2ccccc2)c2ccccc2)C1 (stereo not given),-14.2% (inactive),–
CC(=O)Nc1cc([As](=O)(O)O)ccc1O,-22.5% (inactive),–
CC(C)CC(N(C)C)C1(c2ccc(Cl)cc2)CCC1 (stereo not given),-24.7% (inactive),–
CCC(COC(=O)c1cc(OC)c(OC)c(OC)c1)(c1ccccc1)N(C)C (stereo not given),-29.1% (inactive),–
NN=C(N)N,-3.17% (inactive),–
CC(=O)[C@H]1CC[C@H]2[C@@H]3CC[C@H]4C[C@](C)(O)CC[C@]4(C)[C@H]3CC[C@]12C,-18.3% (inactive),–
CCOC(=O)C1(c2ccccc2)CCN(CCC(C#N)(c2ccccc2)c2ccccc2)CC1,–,2240 nM (active)
Oc1cc(Cl)ccc1Oc1ccc(Cl)cc1Cl,–,1120 nM (active)
C=C(C)[C@H]1Cc2c(ccc3c2O[C@@H]2COc4cc(OC)c(OC)cc4[C@@H]2C3=O)O1,–,10000 nM (active)
